The experiment relates to PglD UDP-4-amino-sugar N-acetyltransferase (Campylobacter jejuni). In words: PglD acetyltransferase inhibitors, confirmation, biochemical, DTNB absorbance, single point, cherry-picked samples (AID 743156).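 Note: initial rate of CoA release by acetyl transfer from AcCoA to the UDP-4-amino sugar; 0% = median of neutral control wells and 100% = median of positive control wells.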 The conditions noted are these: Purified C. jejuni PglD, DTNB absorbance 412 nm; at 20 µM; active compounds read high.

Each structure is given as a SMILES string. The list shows a part of the results. A number with no mark means an inactive call.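 Rule for the calls: active = mean inhibition across replicates of at least 20% with every single replicate also at 20% or more; inconclusive = mean inhibition at least 20% but some replicate falls below 20%; inactive = mean inhibition under 20% and not all replicates reach it.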

What is called inhibition is how much of the control response was suppressed. `c1ccc2sc(N3CCNCC3)nc2c1`: the inhibition was 8.98%.

The values are drawn from PubChem BioAssay AID743156 (Broad Institute, 2013).
